According to PubChem BioAssay AID1159580 (chemical genetic matrix, 2015):
Values joined by “and” are separate entries in the source; they are usually repeats but may differ in a detail not shown here. Identical values can stand only once. The whole screen tested about 5,500 compounds, of which about 2,000 (36%) were called active. Not shown: some 18% with an inconclusive outcome. Rule as the data show it: active = normalized growth mostly below about 0.91 (no sharp cut-off); inconclusive = no clear call, values can overlap the other calls; inactive = mostly above about 0.92. Some of the results follow.

Assay: chemical genetic growth profiling, strain panel (AID 1159580);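 also: tested at 20 µM; growth read once vehicle control cultures reached saturation at 30 °C; 1 = growth at the plate median or of vehicle wells; lower values mean less growth of the strain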
Settings: S. cerevisiae deletion strains, growth OD

Measured: normalized growth

COC(=O)C1=COC(C)C2CN3CCC4(C(=O)Nc5ccccc54)C3CC12 (configuration not stated)
inactive: locus YAL021C, strain ccr4, stronger effect = lower value 1.02 and 1.01 | locus YAL026C, strain drs2, stronger effect = lower value 1.02 | locus YAL030W, strain snc1, stronger effect = lower value 1.01 | locus YBL061C, strain skt5, stronger effect = lower value 1.04 and 1.02 and 1.03 | locus YBR009C, strain hhf1, stronger effect = lower value 1.04 and 1.01 and 1.02 | locus YBR023C, strain chs3, stronger effect = lower value 1.02 and 1.01 | locus YBR171W, strain sec66, stronger effect = lower value 1.03 and 1.02 | locus YBR231C, strain swc5, stronger effect = lower value 1.02 | locus YBR279W, strain paf1, stronger effect = lower value 1.02 and 1.01 | locus YCL011C, strain gbp2, stronger effect = lower value 1.02 and 1.01 | locus YCL016C, strain dcc1, stronger effect = lower value 1.01 | locus YCL061C, strain MRC1, stronger effect = lower value 1.02 and 1.01 | locus YCL069W, strain vba3, stronger effect = lower value 1.02 and 1.01 | locus YCR088W, strain abp1, stronger effect = lower value 1.02 and 1.01 | locus YDL005C, strain med2, stronger effect = lower value 1.02 and 1.01 | locus YDL040C, strain nat1, stronger effect = lower value 1.02 | locus YDR001C, strain nth1, stronger effect = lower value 1.02 and 1.01 | locus YDR069C, strain doa4, stronger effect = lower value 1.02 and 1.04 | locus YDR137W, strain rgp1, stronger effect = lower value 0.988 and 0.962 and 0.914 | locus YDR159W, strain sac3, stronger effect = lower value 1.05 and 1.02 and 1.03 | locus YDR195W, strain ref2 0.992 and 0.996 and 1.01 | locus YDR297W, strain sur2, stronger effect = lower value 1.02 | locus YDR334W, strain swr1, stronger effect = lower value 1.02 and 1.01 | locus YDR335W, strain msn5, stronger effect = lower value 1.03 and 1.02 | locus YDR392W, strain spt3, stronger effect = lower value 1.04 and 1.02 | locus YEL003W, strain gim4, stronger effect = lower value 1.03 and 1.02 | locus YEL037C, strain rad23, stronger effect = lower value 1.01 and 1.02 | locus YEL061C, strain CIN8 (second series), stronger effect = lower value 1.02 and 1.01 | locus YER015W, strain faa2, stronger effect = lower value 1.02 | locus YER016W, strain bim1, stronger effect = lower value 1.01 and 1.02 | locus YER111C, strain swi4, stronger effect = lower value 1.03 and 1.02 and 1.04 | locus YER155C, strain BEM2 (second series), stronger effect = lower value 1.03 and 1.02 and 1.04 | locus YFR010W, strain ubp6, stronger effect = lower value 1.02 | locus YGL167C, strain pmr1, stronger effect = lower value 1.03 and 1.01 and 1.02 | locus YGL173C, strain kem1, stronger effect = lower value 1.04 and 1.02 and 1.03 | locus YGL227W, strain vid30, stronger effect = lower value 1.03 and 1.01 and 1.02 | locus YGL240W, strain doc1, stronger effect = lower value 1.02 | locus YGL253W, strain hxk2, stronger effect = lower value 1.02 and 1.01 | locus YHR013C, strain ard1, stronger effect = lower value 1.03 and 1.01 and 1.02 | locus YHR027C, strain rpn1, stronger effect = lower value 1.02 and 1.01 | locus YHR142W, strain chs7, stronger effect = lower value 1.02 and 1.01 | locus YJL092W, strain hpr5, stronger effect = lower value 1.03 and 1.01 and 1.02 | locus YJL095W, strain BCK1 (second series), stronger effect = lower value 1.01 and 1.02 | locus YJL115W, strain asf1, stronger effect = lower value 1.02 and 1.01 | locus YJL129C, strain trk1, stronger effect = lower value 1.03 and 1.02 | locus YJL154C, strain vps35, stronger effect = lower value 1.02 and 1.01 | locus YJL164C, strain tpk1, stronger effect = lower value 1.02 and 1.03 | locus YJL166W, strain qcr8, stronger effect = lower value 1.03 and 1.01 and 1.02 | locus YJL187C, strain SWE1, stronger effect = lower value 1.02 and 1.01 | locus YKL160W, strain elf1, stronger effect = lower value 1.02 | locus YKR026C, strain gcn3, stronger effect = lower value 1.02 and 1.03 | locus YKR091W, strain srl3, stronger effect = lower value 1.02 and 1.03 | locus YLL001W, strain dnm1, stronger effect = lower value 1.03 and 1.02 | locus YLL026W, stronger effect = lower value 1.01 and 1.02 | locus YLL041C, strain sdh2, stronger effect = lower value 1.02 and 1.01 | locus YLR027C, strain aat2, stronger effect = lower value 1.03 and 1.01 | locus YLR221C, strain rsa3, stronger effect = lower value 1.02 and 1.01 | locus YLR258W, strain gsy2, stronger effect = lower value 1.02 | locus YLR262C, strain YPT6 (second series), stronger effect = lower value 1.02 and 1.01 and 0.938 | locus YLR320W, strain mms22, stronger effect = lower value 1.04 and 1.03 | locus YLR342W, strain FKS1, stronger effect = lower value 1.02 | locus YLR357W, strain rsc2, stronger effect = lower value 1.02 and 0.996 and 1.03 | locus YLR370C, strain arc18, stronger effect = lower value 1.03 and 1 and 1.01 | locus YLR384C, strain iki3, stronger effect = lower value 1.02 and 1.01 | locus YML120C, strain ndi1, stronger effect = lower value 1.04 and 1.02 and 1.03 | locus YMR058W, strain fet3, stronger effect = lower value 1.02 | locus YMR125W, strain sto1, stronger effect = lower value 1.02 and 1.04 | locus YMR129W, stronger effect = lower value 1.02 and 1.01 | locus YMR205C, strain PFK2, stronger effect = lower value 1.03 and 1.02 | locus YMR231W, strain pep5, stronger effect = lower value 1 and 1.01 | locus YNL071W, strain lat1, stronger effect = lower value 1.02 and 1.01 | locus YNL209W, strain ssb2, stronger effect = lower value 1.02 and 1.01 | locus YNL248C, strain rpa49, stronger effect = lower value 1.02 and 1.01 | locus YNL322C, strain KRE1 (second series), stronger effect = lower value 1.01 and 1.02 | locus YNR049C, strain mso1, stronger effect = lower value 1.02 and 1.01 and 1.03 | locus YOR001W, strain rrp6, stronger effect = lower value 1.03 and 1.02 | locus YOR070C, strain gyp1, stronger effect = lower value 1.02 and 1.01 | locus YOR080W, strain dia2, stronger effect = lower value 1.03 and 1.02 | locus YOR083W, strain WHI5, stronger effect = lower value 1.02 and 1.01 | locus YOR106W, strain vam3, stronger effect = lower value 1.02 | locus YOR265W, strain rbl2, stronger effect = lower value 1.01 and 1.02 | locus YOR270C, strain vph1, stronger effect = lower value 1.02 and 1.04 and 1.03 | locus YOR290C, strain snf2, stronger effect = lower value 1.02 | locus YPL051W, strain arl3, stronger effect = lower value 1.01 | locus YPL078C, strain atp4, stronger effect = lower value 1.02 | locus YPL106C, strain sse1, stronger effect = lower value 0.998 and 1 and 1.02 | locus YPL240C, strain hsp82, stronger effect = lower value 1 and 1.02
